# Results filed as inconclusive are left out. Values without a mark were called inactive. Active and inactive are the calls of the source. Calls follow the shape of the dose curve; as a rule, active = well fitted inhibition curve with a large enough effect; inconclusive = small, poorly fitted or top-dose-only effect; inactive = flat fitted curve, though single readings scatter.
# Target: Calcium and integrin-binding protein 1 (Homo sapiens) (UniProt Q99828)
# Assay: Primary qHTS for Identification of Calcium Integrin Binding Protein 1 (CIB1) Competitor (AID 1508620);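 also: GST tagged CIB1 binding a fluorescein labelled alphaIIb integrin peptide tracer; top concentration of the series differs between compounds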
# Settings: CIB1-GST / FITC-alphaIIb peptide fluorescence polarization; series mostly up to 57.7 µM; activity change, negative = inhibition: at the top concentration
# How it was run: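 Fluorescence polarization competition: CIB1-GST (1 uM final) preincubated with compound 15 min at room temperature, then FITC-labeled alphaIIb peptide (100 nM final) added for another 15 min. Polarization read at Ex 480/Em 540.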
# % is scaled to controls: 0 for no effect and ±100 for the full control effect.
# Calcium and integrin-binding protein 1 (Homo sapiens), sequence (Q99828 whole entry, looked up): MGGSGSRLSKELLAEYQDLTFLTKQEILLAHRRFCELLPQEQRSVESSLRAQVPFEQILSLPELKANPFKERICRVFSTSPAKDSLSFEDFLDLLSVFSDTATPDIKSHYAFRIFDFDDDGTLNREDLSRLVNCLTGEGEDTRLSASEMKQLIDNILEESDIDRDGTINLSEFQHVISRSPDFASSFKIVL
Compound,"activity change, negative = inhibition",Potency
OCCc1ccc(O[C@@H]2O[C@H](CO)[C@@H](O)[C@H](O)[C@H]2O)c(O)c1,1.65%,
C=C(C(=O)O)C1CCC(C)C2CCC(=O)OC2(C)C1 (configuration not stated),-12.8% [at 114 µM],
Cn1c(=O)c2nc(/C=C/c3cccc(Cl)c3)n(C)c2n(C)c1=O,0.519% [at 228 µM],
CC(=O)OC[C@]12[C@H](OC(C)=O)C(=O)[C@@H]3[C@@H](OC(C)=O)[C@@]14O[C@@]3(C)COC(=O)c1cccnc1[C@@H](C)[C@H](C)C(=O)O[C@@H]([C@H](OC(C)=O)[C@@H]2OC(C)=O)[C@]4(C)O,-2.6% [at 30.2 µM],
CCOC(=O)c1ccc(N(C)c2csc(-c3ccccc3)n2)cc1,0.302% [at 114 µM],
CC1(CO)CC2C(O)C(=O)C3(CO)CC3(C)C2C1 (configuration not stated),2.61% [at 114 µM],
C=C1[C@@H]2[C@H]3OC(=O)C(=C)[C@@H]3CC[C@@](C)(O)[C@@H]2C[C@@H]1O[C@@H]1O[C@H](CO)[C@@H](O)[C@H](O)[C@H]1O,0.395%,
CC1(C)C(O)CCC2(C)C1C(O)C=C1COC(=O)C12O (configuration not stated),3.73% [at 114 µM],
CC(O)C(O)/C=C/C=C/C(=O)O[C@@H]1C=C2COC(=O)[C@]2(O)[C@@]2(C)CCCC(C)(C)C12 (some centres not stated),2.57%,
FC(F)(F)c1cc(C(F)(F)F)c2ccc3nc(-c4nnco4)cn3c2n1,3.19% [at 114 µM],
C=C(C)C(=O)O[C@H]1C[C@@](C)(OC(C)=O)[C@@]2(O)CC[C@@](C)(O)[C@H](OC(C)=O)[C@@]23OC(=O)C(COC)=C13,-7.51%,
CC1=C2C(=O)C=C(CO)[C@@H]2[C@H]2OC(=O)[C@H](C)[C@@H]2[C@@H](O)C1,-9.66% [at 114 µM],
COc1cc(/C=C/C(=O)OC(C)(C)C(OC2OC(CO)C(O)C(O)C2O)C(=O)OCc2ccc(OC3OC(CO)C(O)C(O)C3O)cc2)ccc1O (configuration not stated),-2.54% [at 30.2 µM],
Nc1nonc1C(=Nc1ccc(F)c(Cl)c1)NO,3.26% [at 114 µM],
C=C(C)[C@@H]1CC[C@](C)(O)[C@@H](OC(=O)c2ccccc2)C1,1.43% [at 114 µM],
N#Cc1ccc2[nH]c(O)c(-c3ccc(CN4CCOCC4)cn3)c2c1,,inactive
NCc1c[nH]c(=S)n1C1CCc2c(F)cc(F)cc2C1 (configuration not stated),1.33% [at 114 µM],
